Assay outcomes as filed in PubChem BioAssay.
HCMV inh = blocks human cytomegalovirus replication. HFF cells, HCMV-luciferase reporter, 72 h; hits give low values. activity change, negative = inhibition, % at 57.5 µM. hit rate 4.5% among 410,000. AID 1259415; in the data active means activity change below about -60%; inconclusive means no clear call, values can overlap the other calls; inactive means above about -39%
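After 16 h attachment at 37C, HFF cells received test compound and HCMV-luciferase (1 PFU/cell); reporter luminescence read 72 h later, data normalized against buffer-only and known inhibitor Salinomycin.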
Sm TGR inh = S. mansoni TGR enzyme inhibition; hit rate 3% among 360,000; purified TGR, DTNB reduction, TNB absorbance 405 nm; Potency, µM (doses to about 114 µM), for the others: at the top dose activity change, negative = inhibition, most hits filed as inhibitors; Q962Y6; further: potency means the concentration at half of the fitted maximal effect; nearly all actives have a fitted effect of over 60% in size
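TGR 20 nM + NADPH 100 uM (dispensed conc.), cpd preinc 15 min RT; start with NADPH (500 uM addition) then DTNB (15 mM addition). Kinetic TNB absorbance, 405 nm filter. Four-parameter Hill fit across titration.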
Pf growth 48h = inhibits P. falciparum growth in the first generation, 48 h | P. falciparum luciferase growth in erythrocytes, 48 h | Potency, µM (highest dose often 28.7 µM), for inactives: at the top dose activity change, negative = inhibition, actives largely listed as inhibitors | hit rate 5.9% among 310,000 | AID 504832; further: potency means the concentration at half of the fitted maximal effect
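Luciferase-expressing parasites in RBCs, 2% Hct / 0.1% parasitemia final; RPMI 1640 + 0.5% Albumax; 37 C, 5% CO2, one generation; luminescence read-out, lower signal = inhibition.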
Giardia FBPA inh = inhibitors of Giardia lamblia fructose-1,6-bisphosphate aldolase; A8B2U2; purified Giardia FBPA; hit rate 0.71% among 290,000; Potency, µM (series often up to 59.6 µM), inactives show at the top dose activity, negative = inhibition, most hits filed as inhibitors; further: potency means the concentration at half of the fitted maximal effect; nearly all actives have a fitted effect of over 55% in size
Target sequence (A8B2U2 whole entry, looked up): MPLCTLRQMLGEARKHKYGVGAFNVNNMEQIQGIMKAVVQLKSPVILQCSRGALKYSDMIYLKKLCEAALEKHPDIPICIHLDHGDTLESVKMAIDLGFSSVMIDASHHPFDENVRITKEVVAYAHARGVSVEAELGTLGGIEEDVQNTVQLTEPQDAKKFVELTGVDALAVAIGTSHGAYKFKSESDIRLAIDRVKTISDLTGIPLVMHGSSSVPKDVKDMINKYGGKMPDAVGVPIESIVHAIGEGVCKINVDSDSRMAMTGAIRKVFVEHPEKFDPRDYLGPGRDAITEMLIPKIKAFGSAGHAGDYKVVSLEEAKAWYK
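40 nM FBPA preincubated 10 min at RT with compound (up to 57.5 uM final), then substrate plus GAPDH/TPI/NAD/arsenate coupling and diaphorase/resazurin added. Fluorescence read after 20 min at RT, 525/598 nm.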
Pf growth 96h = inhibits malaria parasite growth, 96 h; P. falciparum luciferase reporter growth, 96 h; Potency, µM (doses to about 28.7 µM), inactives show top-dose activity change, negative = inhibition, usual class: inhibitors; hit rate 6.9% among 320,000; further: potency means the concentration at half of the fitted maximal effect
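P. falciparum expressing integrated firefly luciferase grown in erythrocytes (2% hematocrit, 0.05% parasitemia final) with compounds for 96 hours at 37 C, 5% CO2. Growth inhibition read as loss of luminescence after adding luciferase detection reagent.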
* = called active by the depositor; [ ] = dose if it differs, or a comment. Sampled rows, rich in hits. Any-hit rate of the full collection: about 14%. Unless noted, the call rests on the fitted dose curve; in most records, active means well fitted curve in the direction sought with a large enough effect; inconclusive means small, poorly fitted or top-dose-only effect, or another doubt; inactive means no such curve, though single readings can be large; an effect the other way counts as inactive or inconclusive. On the % scale 0 is the no-effect control and ±100 the full control effect.

For CC(O)CNc1nc(N)[nH]c(=O)c1N=Nc1ccccc1 (centres undefined) the results were HCMV inh 33.
`COc1ccc(C(C)(C)NC(=O)C2CCC(=O)N(C3CCCC3)C2)cc1OC` (centres undefined) gave HCMV inh 4, Sm TGR inh 5%, Pf growth 48h -16% and Pf growth 96h inconclusive.
Cc1cc(C)cc(-n2c(SCC(N)=O)nc3c(oc4ccccc43)c2=O)c1 was read as HCMV inh -40 and Sm TGR inh -5%.
For COC(=O)c1sccc1NC(=O)Nc1cc(C)cc(C)c1 the results were HCMV inh 19, Sm TGR inh 0%, Pf growth 48h 55% and Pf growth 96h 4.7µM*.
Screening O=C(CSc1nnc(Cc2cccs2)n1Cc1ccco1)Nc1cc(Cl)cc(Cl)c1 returned HCMV inh 35, Sm TGR inh 35µM*, Pf growth 48h -29%, Giardia FBPA inh 3% and Pf growth 96h 31%.
Nc1nc2n(n1)C(=O)CC(c1ccccc1)N2 (centres undefined) was read as HCMV inh -15, Sm TGR inh 0%, Pf growth 48h 16%, Giardia FBPA inh 5% and Pf growth 96h 9.3µM*.
O=C(NCSc1ccnc(SCNC(=O)c2ccccc2)n1)c1ccccc1 was read as HCMV inh 19, Sm TGR inh inconclusive, Pf growth 48h -20%, Giardia FBPA inh 5% and Pf growth 96h 18%.
Cc1ccc(S(=O)(=O)/N=C(\N)Nc2nc(C)c3cc(C)c(C)cc3n2)cc1 was read as HCMV inh -20, Sm TGR inh 5%, Pf growth 48h inconclusive, Giardia FBPA inh 0% and Pf growth 96h inconclusive.
C[C@H]1CN([C@@H](C)CO)S(=O)(=O)c2ccc(-c3cncnc3)cc2O[C@H]1CN(C)C(=O)NC1CCCC1 was read as HCMV inh 1.
`O=C(/C=C/c1ccco1)NCc1ccco1` gave HCMV inh 48, Sm TGR inh 4µM*, Pf growth 48h 19%, Giardia FBPA inh 2% and Pf growth 96h 55%.
Screening CCc1ccc(N(C(=O)c2snc(C(N)=O)c2N)C(C(=O)NC2CCCC2)c2ccco2)cc1 (centres undefined) returned HCMV inh inconclusive, Sm TGR inh 0%, Pf growth 48h inconclusive, Giardia FBPA inh 5% and Pf growth 96h 6%.
For O=C(O)/C=C/C(O)c1ccc(Cl)cc1 (centres undefined) the results were HCMV inh 42, Sm TGR inh 25µM*, Pf growth 48h inconclusive, Giardia FBPA inh 2% and Pf growth 96h 1%.
For Cc1cccc(C)c1-n1nnnc1C(c1ccnc2ccccc12)N(C)Cc1ccc(Cl)c(Cl)c1 (centres undefined) the results were HCMV inh -24.
CCCNC(=O)c1ccccc1NS(=O)(=O)c1ccc2c(c1)OCCO2 was read as HCMV inh 60, Sm TGR inh 2%, Pf growth 48h 9.3µM*, Giardia FBPA inh inconclusive and Pf growth 96h -16%.
For COc1ccc(O)c(C=Nc2cc(NC(C)=O)c(Cl)cc2Cl)c1 the results were HCMV inh -102*, Sm TGR inh -27%, Pf growth 48h 5%, Giardia FBPA inh -11% and Pf growth 96h inconclusive.
C/C(=N\NC(=O)CN1CCN(Cc2ccccc2)CC1)c1cccs1 was read as HCMV inh -2, Sm TGR inh 3%, Pf growth 48h 54%, Giardia FBPA inh 5% and Pf growth 96h 43%.
Screening CCc1cccc(N(C(=O)c2csnn2)C(C(=O)NC2CCCCC2)c2ccncc2)c1 (centres undefined) returned HCMV inh -16, Sm TGR inh 3%, Pf growth 48h 0%, Giardia FBPA inh -8% and Pf growth 96h 12%.
For CCOc1ccc(NC(=S)Nc2ccc(OCc3ccccc3)cc2)cc1 the results were HCMV inh 25, Sm TGR inh -4%, Pf growth 48h -24%, Giardia FBPA inh 1% and Pf growth 96h -12%.
For O=C1C=C(Nc2ccc(Cl)cc2)CC(c2ccco2)C1 (centres undefined) the results were HCMV inh inconclusive, Sm TGR inh -4%, Pf growth 48h 9.3µM*, Giardia FBPA inh 6% and Pf growth 96h inconclusive.
For COc1ccccc1N1C(=O)NC(=O)/C(=C/c2ccc3c(c2)Cc2ccccc2-3)C1=O the results were HCMV inh 16, Sm TGR inh 32µM*, Pf growth 48h 13%, Giardia FBPA inh -7% and Pf growth 96h 37%.
`Cc1ccc2cc3c(N)[nH]nc3nc2c1` gave HCMV inh -38, Sm TGR inh 2%, Pf growth 48h 36%, Giardia FBPA inh 4% and Pf growth 96h 32%.
O=C(c1ccc2c(=O)n(Cc3ccc(Cl)cc3)c(=S)[nH]c2c1)N1CCOCC1 was read as HCMV inh -65*, Sm TGR inh -4%, Pf growth 48h 12%, Giardia FBPA inh inconclusive and Pf growth 96h 23%.
CN1CCN(c2ccc(NC(=O)C(C)(c3ccccc3)c3ccccc3)cc2)CC1 was read as HCMV inh -36, Sm TGR inh -1%, Pf growth 48h 13µM*, Giardia FBPA inh 3% and Pf growth 96h inconclusive.
`C=CCC(NC(=O)N(C)C)(C(=O)OC)C(C)O` (centres undefined) gave HCMV inh -38.
For Cc1nnsc1C(=O)NNc1ccc(C(C)C)cc1 the results were HCMV inh 33, Sm TGR inh inconclusive, Pf growth 48h 125%, Giardia FBPA inh -3% and Pf growth 96h 152%.
Screening COc1cc(C(C)=O)ccc1OCC(=O)Nc1ccc(S(=O)(=O)N2CCCCC2)cc1 returned HCMV inh 13.
C=CCn1c(SCc2nc3c(c(=O)[nH]c(=O)n3CCCC)n2CCC)nnc1-c1ccccc1 was read as HCMV inh -10, Sm TGR inh 2%, Pf growth 48h 8.3µM* and Giardia FBPA inh 9%.
CC/C(C)=N/Nc1cccc([N+](=O)[O-])c1 was read as HCMV inh -24, Sm TGR inh 3%, Pf growth 48h 11%, Giardia FBPA inh -2% and Pf growth 96h -22%.
Screening O=C(Nc1cccc(Cl)c1)N1CCN2C(=O)c3ccccc3C12c1ccccc1 (centres undefined) returned HCMV inh 26, Sm TGR inh 3%, Pf growth 48h 17µM*, Giardia FBPA inh -9% and Pf growth 96h 10µM*.
Cc1ccc(S(=O)(=O)N2CCN(Cc3ccccc3)CC2)c(C)c1N(C)S(=O)(=O)c1ccccc1 was read as HCMV inh -81*, Sm TGR inh 10%, Pf growth 48h inconclusive, Giardia FBPA inh 1% and Pf growth 96h 368%.
Screening CCOc1cccc(C(=O)c2ccc(O)c(O)c2O)c1 returned Giardia FBPA inh 20µM*.
`COc1ccc(C(=O)N2CCN(c3nc4cc(C)cc(C)c4cc3C#N)CC2)cc1` gave HCMV inh -10.
Screening COc1ccc2c(c1OC)C(=O)N(c1cccc(/C=C/C(=O)O)c1)C2 returned HCMV inh 55, Sm TGR inh 0%, Pf growth 48h -15%[0.00184 µM], Giardia FBPA inh 11% and Pf growth 96h -16%.
